# PMC11066047
# Key:
# [1] = target: U3 small nucleolar RNA-associated protein MPP10 (UniProt P47083); assay: cross-link between two proteins
# [2] = target: Ubiquitin-like protein MDY2 (UniProt Q12285); assay: cross-link between two proteins; cross-linking mass spectrometry
# [3] = target: rRNA-processing protein FCF2 (UniProt Q12035); assay: cross-link between two proteins
# Sequence of rRNA-processing protein FCF2 (Q12035 whole entry): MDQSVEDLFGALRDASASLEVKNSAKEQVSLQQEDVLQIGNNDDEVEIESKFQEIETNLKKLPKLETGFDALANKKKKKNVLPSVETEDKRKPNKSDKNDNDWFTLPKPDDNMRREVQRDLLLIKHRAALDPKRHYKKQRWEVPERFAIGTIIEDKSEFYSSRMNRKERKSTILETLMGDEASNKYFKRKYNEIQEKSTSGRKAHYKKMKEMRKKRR
# Sequence of U3 small nucleolar RNA-associated protein MPP10 (P47083 whole entry): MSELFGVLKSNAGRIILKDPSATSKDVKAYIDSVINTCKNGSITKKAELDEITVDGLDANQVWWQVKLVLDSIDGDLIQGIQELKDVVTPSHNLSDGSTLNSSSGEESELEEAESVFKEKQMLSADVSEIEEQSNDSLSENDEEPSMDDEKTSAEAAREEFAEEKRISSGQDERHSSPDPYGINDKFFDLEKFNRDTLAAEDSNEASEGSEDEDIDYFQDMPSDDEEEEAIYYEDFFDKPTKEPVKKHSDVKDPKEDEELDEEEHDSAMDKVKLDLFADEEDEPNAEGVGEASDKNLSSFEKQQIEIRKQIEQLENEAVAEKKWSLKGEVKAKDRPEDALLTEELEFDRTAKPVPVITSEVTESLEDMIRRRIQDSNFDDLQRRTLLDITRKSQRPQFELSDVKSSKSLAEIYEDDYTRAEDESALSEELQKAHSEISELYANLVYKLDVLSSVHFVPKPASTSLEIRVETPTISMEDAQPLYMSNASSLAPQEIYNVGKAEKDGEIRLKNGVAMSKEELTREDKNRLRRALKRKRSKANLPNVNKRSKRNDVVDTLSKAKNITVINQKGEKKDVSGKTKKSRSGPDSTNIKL
# Sequence of Ubiquitin-like protein MDY2 (Q12285 whole entry): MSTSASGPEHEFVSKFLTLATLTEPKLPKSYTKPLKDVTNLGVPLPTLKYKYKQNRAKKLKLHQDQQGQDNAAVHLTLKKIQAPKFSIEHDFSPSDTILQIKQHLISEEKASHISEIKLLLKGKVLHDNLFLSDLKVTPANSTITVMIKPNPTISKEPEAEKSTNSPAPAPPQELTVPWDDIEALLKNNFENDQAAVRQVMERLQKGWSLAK
substance,measurement,setting,value
"U3 small nucleolar ribonucleoprotein protein IMP3, P32899",listed as a hit,[1],yes
"Golgi to ER traffic protein 4, Q12125",listed as a hit,[2],yes
"U3 small nucleolar RNA-associated protein 6, Q02354",listed as a hit,[3],yes
